GLP-1R inv ag = qHTS of GLP-1 Receptor Inverse Agonists (Inhibition Mode). Potency, µM (top dose mostly 38.3 µM), usual class: inhibitors. 1.6% of 410,000 active. Glucagon-like peptide 1 receptor (Homo sapiens), P43220. HEK293 GLP-1R CRE-luciferase, luminescence, 24 h; GLP-1R form is constitutively active; note: nearly all actives have a fitted effect of over 55% in size
Target sequence (P43220 whole entry, looked up): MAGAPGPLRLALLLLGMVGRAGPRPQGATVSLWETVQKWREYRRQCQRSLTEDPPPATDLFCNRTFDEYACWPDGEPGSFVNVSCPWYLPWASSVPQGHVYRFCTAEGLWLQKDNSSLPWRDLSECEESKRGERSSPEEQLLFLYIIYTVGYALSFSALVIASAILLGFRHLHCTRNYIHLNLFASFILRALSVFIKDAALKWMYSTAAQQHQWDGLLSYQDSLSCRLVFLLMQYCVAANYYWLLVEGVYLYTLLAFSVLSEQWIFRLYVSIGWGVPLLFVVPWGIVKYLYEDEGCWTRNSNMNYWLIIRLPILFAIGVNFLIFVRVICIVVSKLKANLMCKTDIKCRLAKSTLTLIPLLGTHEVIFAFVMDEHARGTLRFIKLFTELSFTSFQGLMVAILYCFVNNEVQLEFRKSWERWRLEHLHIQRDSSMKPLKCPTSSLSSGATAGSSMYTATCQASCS
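Inverse agonists were sought by their lowering of basal cAMP reporter luciferase output in HEK293 cells stably carrying constitutively active human GLP-1R, after 24 h compound treatment.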
D3 antag = qHTS of D3 Dopamine Receptor Antagonist: qHTS; D3R cells, DiscoveRx beta-arrestin luminescence, antagonist mode; active compounds read low; 2.5% of 360,000 active; max response, negative = inhibition, %; in the data active = max response below about -50%; inconclusive = no clear call, values can overlap the other calls
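Cells expressing the human receptor were seeded at 1500 cells/well, incubated overnight at 37 degrees C in 5% CO2, then exposed to library compounds with dopamine controls for 90 minutes at 37 degrees C before luminescent detection.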
GLP-1R agonist = qHTS of GLP-1 Receptor Agonists; Glucagon-like peptide 1 receptor (Homo sapiens), P43220; HEK293 GLP-1R CRE-luciferase, luminescence, 4-6 h; cells express a hypersensitive GLP-1R form; Potency, µM (top dose mostly 45.6 µM), hits mostly activators; 0.007% of 380,000 active; AID 624172, 2012
D3 ag = qHTS of D3 Dopamine Receptor Agonist: qHTS; max activation, %; 0.58% of 410,000 active; D3R DiscoveRx beta-arrestin cells, luminescence, 90 min; in the data active = max activation above about 30%
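Agonist-mode cell screen: cells plated at 1500/well and incubated overnight at 37 °C, then exposed to library compounds for 90 min at 37 °C. Detection reagent was added for 30–60 min at room temperature, and luminescence was read.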
Each line names hits and unclear results; the compound was inactive in the other large screens. Only some compounds are listed: those with a hit (about 4.3% of all), similar ones and a draw of the others. Unless noted, calls come from the whole dose curve; as a rule, active = well fitted curve in the direction sought with a large enough effect; inconclusive = small, poorly fitted or top-dose-only effect, or another doubt; inactive = no such curve, though single readings can be large; an effect the other way counts as inactive or inconclusive.

Cc1c(CCC(=O)NCCc2ccc(Cl)cc2)c(=O)oc2c(C)c(O)ccc12	none (no result: D3 antag, GLP-1R agonist)
C=CCN(C(=O)c1cccc(S(=O)(=O)N2CCN(C)CC2)c1)c1nc(-c2ccccc2)cs1	GLP-1R inv ag 11.2µM
CC(O)(c1cccc(F)c1)c1nc(/C=C/c2ccccc2)cs1 (stereo not given)	GLP-1R inv ag inconclusive, D3 antag -87.9
CCOC(=O)C(c1ccccc1)C(Nc1cc(C(F)(F)F)cc(C(F)(F)F)c1)c1ccccn1 (stereo not given)	D3 ag 38
FC(F)(F)c1cc(CCN2CCNC[C@@H]2CC2CCCCC2)cc(C(F)(F)F)c1	none
c1ccc(-n2ncc3c(NC4CCCC4)ncnc32)cc1	GLP-1R inv ag inconclusive (no result: D3 antag, GLP-1R agonist)
Cc1nc2ncnn2c(C)c1CCC(=O)N1CCN(c2cccc(Cl)c2)CC1	none (no result: D3 antag)
O=C1NC[C@@H](CCCCN2CCN(Cc3ccccc3)C(=O)C2=O)N(Cc2ccccc2)C1=O	none
COc1ccc(N2CCN(C3(c4ccccc4)C(=O)c4ccccc4C3=O)CC2)cc1	GLP-1R inv ag inconclusive (no result: D3 antag, GLP-1R agonist)
C[C@H](O)[C@@H]1CN2CCc3c([nH]c4ccc(-c5ccc6c(c5)OCO6)cc34)[C@@H]2C[C@@H]1N(C)C(=O)Nc1ccc(F)cc1	GLP-1R inv ag 3.98µM
CCOC(=O)N1CCC(NC(=O)c2ccccc2C(=O)O)CC1	none
Cc1nn(C)c2c1c(C(F)(F)F)cc(=O)n2CC(=O)NCCC(C)C	none (no result: D3 antag, GLP-1R agonist)
O=C(NC[C@@H]1CCCO1)c1cccc2c1C(=O)c1ccc(N3CCOCC3)cc1S2(=O)=O	none
O=C(Nc1cccc(S(=O)(=O)N2CCCCCC2)c1)C1CCN(C(=O)c2ccc(Cl)cc2)CC1	GLP-1R inv ag 8.91µM
O=C(c1ccccc1)N1CCc2cc(CNS(=O)(=O)c3ccccc3Cl)ccc21	none (no result: D3 antag, GLP-1R agonist)
N#Cc1ccccc1OCCCN1CCC(Cc2ccccc2)CC1	GLP-1R inv ag inconclusive, D3 antag -109
O=C(COc1ccccc1)N(Cc1ccco1)c1ccc(O)cc1	GLP-1R inv ag inconclusive
Cc1cc(C)cc(N2C(=O)CS(=O)(=O)C23C(=O)N(Cc2ccccc2)c2ccccc23)c1 (stereo not given)	none (no result: D3 antag)
Cc1ccc(N(CCC#N)C(=O)CCl)cc1C	GLP-1R inv ag 2.8µM
CCCn1c(CC)nc([N+](=O)[O-])c1Sc1ncn[nH]1	GLP-1R inv ag inconclusive
CSCC[C@H](NC(=O)c1cc([N+](=O)[O-])ccc1Cl)c1nc2ccccc2[nH]1	GLP-1R inv ag inconclusive
COc1ccc(NC(=O)c2cc(S(=O)(=O)N3CCCCC3)ccc2C)cc1S(=O)(=O)N1CCOCC1	D3 antag -52.0
CCc1ccc(-c2nn(CC(=O)NC3CCCCC3)c3c2cnc2ccc(F)cc23)cc1	none (no result: D3 antag, GLP-1R agonist)
CN(Cc1ccccc1)c1ccc(-c2nc(-c3ccccn3)no2)cc1[N+](=O)[O-]	D3 ag 34.1 (no result: D3 antag, GLP-1R agonist)
COc1cc(C2Oc3ccccc3C=C2[N+](=O)[O-])cc(OC)c1OC (stereo not given)	GLP-1R inv ag 11µM
CCOc1ccc(CN2CCN(C(=O)c3ccccc3)CC2)cc1	D3 antag -80
COc1cc(/C=N/N2CCN(Cc3ccc(C)cc3)CC2)cc(OC)c1O	D3 antag -78.6
COc1cc(OC)cc(C(=O)NC(=S)Nc2cc3oc4ccccc4c3cc2OC)c1	none
CCOc1ccc(CCNC(=O)CCCc2nnc3n(CC)c(=O)c4sccc4n23)cc1OCC	none (no result: D3 antag, GLP-1R agonist)
COc1ccccc1CNC(=O)c1cc2cccc3c2n1CC(C)S3 (stereo not given)	GLP-1R inv ag inconclusive (no result: D3 antag, GLP-1R agonist)
O=C(NCCCN1CCN(c2ccc(F)cc2)CC1)NC12CC3CC(CC(C3)C1)C2	GLP-1R inv ag inconclusive, D3 antag -81.8
Cc1ccc2nc(C(C)(C)C)c(Cc3ccsc3)n2c1	D3 antag -107
OCCNCC(O)Cn1ccc2ccccc21 (stereo not given)	D3 antag -52
COc1ccc(C(CNC(=O)c2oc3ccccc3c2C)N2CCCC2)cc1 (stereo not given)	GLP-1R inv ag inconclusive, D3 antag inconclusive, GLP-1R agonist inconclusive
Cc1ccc(C(=O)NC(C#N)=C(Cl)Cl)cc1	GLP-1R inv ag inconclusive, D3 antag -61.1
COc1ccc(Cl)cc1NC(=O)Cn1nc(C(F)(F)F)c2c1CCCC2	GLP-1R inv ag 13µM (no result: D3 antag)
CCOc1ccc2nc(N3CCCC(C(=O)NCCc4ccc(SC)cc4)C3)sc2c1 (stereo not given)	none (no result: D3 antag, GLP-1R agonist)
Cc1ccccc1OCCC(=O)Nc1ccc(S(=O)(=O)N(C)C2CCN(C)CC2)cc1	GLP-1R inv ag inconclusive, D3 antag -61
Cc1ccc(C(=O)NCC#N)cc1	none
